Results from PubChem BioAssay (NCI).
About 83,000 compounds went through this panel and 20% of them were active in at least one assay; those are over-represented in the sample as a whole.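 Each cell line was grown in a 96-well plate and treated with one concentration of compound for 48 hours. Values below 10 were considered active.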 Unmarked numbers belong to inactive results. Active and inactive are the calls of the source.

How the values were obtained:
Assay in all cases: NCI-60 one-dose screen, 48 h (100 = growth as untreated, 0 = no growth, -100 = all killed)
Conditions in all cases: 10 µM unless noted
[1] = tested on: NCI-H23 lung
[2] = tested on: NCI-H226 lung
[3] = tested on: NCI-H322M lung
[4] = tested on: HOP-62 NSCLC
[5] = tested on: NCI-H460 lung
[6] = tested on: HOP-92 NSCLC
[7] = tested on: NCI-H522 lung
[8] = tested on: A549/ATCC NSCLC
[9] = tested on: 786-0 renal
[10] = tested on: COLO 205 colon
[11] = tested on: DU-145 prostate
[12] = tested on: K-562 leukemia
[13] = tested on: MALME-3M melanoma
[14] = tested on: MDA-MB-231 breast
[15] = tested on: RXF 393 renal
[16] = tested on: SF-268 CNS
[17] = tested on: SF-295 CNS
[18] = tested on: SF-539 CNS
[19] = tested on: UACC-257 melanoma
[20] = tested on: M14 melanoma

SMILES	growth [1]	growth [2]	growth [3]	growth [4]	growth [5]	growth [6]	growth [7]	growth [8]	growth [9]	growth [10]	growth [11]	growth [12]	growth [13]	growth [14]	growth [15]	growth [16]	growth [17]	growth [18]	growth [19]	growth [20]
COc1cc2c(c(OC)c1OC)-c1ccc(OC)c(=O)cc1[C@@H](NC(=O)CCl)CC2	5.73% (active)	12.5%	52.1%	40.4%	-5.39% (active)	10%	-27.4% (active)	13%	14.6%	-71.9% (active)	-18% (active)	22.1%	91.8%	4.86% (active)	-12.6% (active)	23.2%	25.1%	4.53% (active)	60.1%	
CC(C)n1cnc2c(=S)nc[nH]c21	114%	107%	112%	108%	111%	103%	105%	126%	113%	114%	111%	69.9%	156%	118%	121%	101%	90.1%	99.6%	120%	
O=C(OCc1ccc2c(Cl)cc(Cl)c(O)c2n1)n1cncn1	44.5%	59.1%	50.4%	27.5%	19.9%	49.4%	51.4%	22.1%	45.7%	96.5%	38.7%	18.2%	33%	59.6%	45.9%	24.1%	20%	15.7%	41.2%	20.4%
O=C(CSc1nc2sc3c(c2c(=O)n1-c1ccccc1)CCCCC3)N/N=C/c1ccc(F)cc1	37.7%	86.9%	67.5%	19.9%	1.12% (active)	82.6%	44.3%	9.73% (active)	64.1%	33%	-0.517% (active)	64.2%	11.3%	-26.1% (active)	5.3% (active)	7.96% (active)	16.9%	-39.9% (active)	74.6%	
O=C(OCc1ccc2cccc(O)c2n1)N1CCN(C(=O)c2cc3cc(F)ccc3[nH]2)CC1	-22.8% (active)	56.9%	60%	-29.7% (active)	-47.6% (active)	-75.9% (active)	-63.2% (active)	-56.2% (active)	-87.1% (active)	-77.4% (active)	-83.9% (active)	1.96% (active)	-93.2% (active)	-81.6% (active)	-93.1% (active)	-73.4% (active)	54.7%	-98.3% (active)	-41.4% (active)	
Cn1c(-c2ccc(Br)cc2)c(O)c(=O)c2c(F)cccc21	48.4%	62.9%	53.5%	34%	20.5%	137%	54%	45.9%	42.7%	7.68% (active)	54.4%	100%	55.2%	54.5%	66.1%	47%	48.4%	57.4%	71.4%	
OB(O)c1cccc(-c2nc3ccc4[nH]ncc4c3c3c2CCCC3)c1	73%	81.6%	45%	42.3%	32.6%	47.6%	62.9%	41.8%	41.4%	41.7%	50.3%	52.6%	120%	26.1%	13.6%	37.9%	71.6%	20.9%	103%	
COc1cccc([C@H]2c3[nH]c4ccccc4c3C[C@H]3C(=O)N(CCCCCCC(=O)NO)CC(=O)N23)c1	66.8%	88.7%	80.2%	68.6%	72.9%	-1.94% (active)	25.6%	94.9%	87.8%	60.2%	76.9%	27%	24.3%	68.7%	75%	88.4%	87.5%	60.6%	51.6%	
Cc1cccc2c1NC(=O)C2(c1ccc(O)cc1)c1ccc(O)cc1	38%	25.2%	10.1%	92%	103%	48.7%	61.4%	71.6%	94.8%	-4.74% (active)	84.6%	99.9%	93.1%	86.3%	-11.2% (active)	96.7%	73.1%	95.2%	79.4%	
O=C(O)[C@@H]1c2ccccc2-c2ccccc2[C@H]1C(=O)O	91.4%	97.8%	99.2%	90.8%	109%	61.5%	91%	102%	88.8%	106%	115%	98%	96.8%	105%	102%	105%	98.8%	98.4%	80.6%	92.5%
CC(C)(C)n1cc(-c2ccnc(NCCNS(=O)(=O)c3cccc(F)c3)c2)c(-c2ccccc2)n1	79.1%	90.1%	97.8%	101%	90.7%	3.59% (active)	79.8%	79.9%	81.2%	78.3%	96.1%	44.2%	107%	87%	96.8%	97.7%	76.8%	88.1%	98.9%	
O=C(Nn1c2c(sc1=NCc1ccccc1)C(=O)c1ccccc1C2=O)c1cc2ccc1CCc1ccc(cc1)CC2	32%	66.3%	106%	77.5%	74.9%	127%	52.9%	80%	82.7%	106%	88.8%	48.8%	5.52% (active)	40.4%	60.3%	58.6%	94.8%	87.5%	52.6%	
N#CC1C=CN(CC(N)=O)c2ccc3cccnc3c21 (configuration not stated)	94.7%	87.5%	97.3%	95.2%	103%	98.3%	85.6%	88.9%	98.3%	80.3%	108%	94.7%	97.5%	95.5%	114%	105%	103%	99.1%	89%	
COC1C[C@H](O[C@@H]2C[C@H](O[C@@H]3C[C@H](O[C@@H]4C(=O)c5c(cc6cc(O[C@H]7C[C@@H](O[C@H]8C[C@@H](O)[C@H](O)C(C)O8)[C@H](O)C(C)O7)c(C)c(O)c6c5O)C[C@H]4C(OC)C(=O)[C@@H](O)[C@@H](C)O)OC(C)[C@H]3O)OC(C)[C@@H]2O)OC(C)[C@@H]1O (some centres not stated)	-1.75% (active)	3.22% (active)	6.22% (active)	-7.62% (active)	6.26% (active)	-12.1% (active)	-33.1% (active)	1.74% (active)	-5.74% (active)	-78.3% (active)	14%	4.88% (active)	-59.4% (active)	-7.44% (active)	-50.9% (active)	18.3%	7.37% (active)	-8.29% (active)	-37.3% (active)	-22.7% (active)
CCN(CC)CCOc1ccc(-c2c(-c3ccccc3)c(=O)oc3ccccc23)cc1	94.8%	82.7%	110%	95.5%	95.8%	84.3%	71.6%	92%	85%	81.2%	121%	92.1%	87.2%	88.7%	71.9%	87.4%	104%	92.6%	86.3%	
CCOC(=O)C#Cc1c(C(=O)OCC)nnn1[C@@H]1O[C@H](CO)[C@H]2OC3(CCCCC3)O[C@H]21	93.9%	80.7%	98%	110%	98.5%	54.5%	-25.2% (active)	95.2%	66.9%	-27.2% (active)	52.1%	5.02% (active)	55.1%	95.6%	9.92% (active)	94.6%	101%	81.1%	46.8%	
